Screening data deposited in PubChem by The Scripps Research Institute Molecular Screening Center.
CHO-K1 Ca PAM: nonselective calcium activators in parental CHO-K1 cells, primary screen, counter-screen for M1 PAM project, cell-based, Fluo-8 calcium fluorescence, full deck, 1536-well | ATP EC20; 0% at ATP EC20, 100% at ATP max | activation, % at 3 µM | 0.02% of 360,000 active;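 active = activation above the run cutoff, the mean activation of all test compounds plus 3 SD, cut at about 40% in these data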;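 note: peak over basal fluorescence ratio in a 140 s read after ATP addition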
CHO-K1 Ca antag: nonselective inhibitor or artifact in parental CHO-K1 cells; AID 602250; 0.6% of 360,000 active; inhibition, % at 3 µM; ATP-induced calcium, Fluo-8 fluorescence;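 active = inhibition above a per-plate cutoff, the plate's mean sample inhibition plus 3 SD, cut at about 24% in these data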;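 note: 0% = DMSO plus EC80 ATP and 100% = DMSO alone without ATP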
M1 ag: human M1 muscarinic receptor agonists, primary screen, Fluo-8 calcium fluorescence, CHO-K1 cells, HTS; CHO-K1 hM1, agonist mode; 0% DMSO, 100% acetylcholine EC100; Muscarinic acetylcholine receptor M1 (Homo sapiens), P11229; activation, % at 3 µM; AID 588814, 2011; 0.33% of 360,000 active;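 active = activation above the run's mean compound activation plus 3 SD, cut at about 16% in these data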;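 note: peak over basal fluorescence ratio within a 140 s kinetic read after compound addition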
Target sequence (P11229 whole entry, looked up): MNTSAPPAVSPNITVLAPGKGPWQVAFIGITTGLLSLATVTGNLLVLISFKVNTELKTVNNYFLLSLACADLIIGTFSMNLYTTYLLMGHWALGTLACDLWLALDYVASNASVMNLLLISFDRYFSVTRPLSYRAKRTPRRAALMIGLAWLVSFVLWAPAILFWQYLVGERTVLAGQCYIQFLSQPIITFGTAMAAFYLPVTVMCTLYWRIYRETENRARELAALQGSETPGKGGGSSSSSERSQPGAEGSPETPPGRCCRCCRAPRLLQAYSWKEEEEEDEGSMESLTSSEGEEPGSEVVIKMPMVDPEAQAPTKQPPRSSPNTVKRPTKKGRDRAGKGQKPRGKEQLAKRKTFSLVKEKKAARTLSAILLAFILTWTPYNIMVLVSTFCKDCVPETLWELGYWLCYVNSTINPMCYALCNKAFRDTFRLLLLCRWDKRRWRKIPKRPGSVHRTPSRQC
M1 ag parental: counter-screen for M1 agonists: effect in parental CHO-K1 cells. AID 602248, 2012. 0.48% of 360,000 active. Fluo-8 calcium fluorescence; scaled to maximal ATP response, vehicle zero. activation, % at 3 µM; in the data active = activation above about 15%;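 note: untransfected CHO-K1 host cells lacking M1 receptor as counterscreen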
M1 PAM: human M1 muscarinic receptor positive allosteric modulators, primary screen, CHO-K1 cells, Fluo-8 calcium fluorescence, 1536-well | CHO-K1 hM1, ACh EC20; 0% = ACh EC20, 100% = maximal ACh | activation, % at 3 µM | AID 588819, 2011 | 0.088% of 360,000 active | Muscarinic acetylcholine receptor M1 (Homo sapiens), P11229; in the data active = activation above about 19%, passing the limit was not always enough
CHRM1 antagonist: human M1 muscarinic receptor antagonists, primary screen, CHO-K1 cells, Fluo-8 calcium fluorescence, 1536-well; 1.3% of 360,000 active; AID 588852, 2011; inhibition, % at 3 µM; Muscarinic acetylcholine receptor M1 (Homo sapiens), P11229; CHO-K1 hM1, ACh EC80 antagonist;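 active = percent inhibition above its own plate's cutoff, namely the mean of that plate's compound wells plus 3 SD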;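 note: peak over basal fluorescence ratio during 140 s after agonist addition; 0% = ACh EC80 plus DMSO and 100% = DMSO alone without agonist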
* = called active by the depositor; . = not tested or not shown; ! = not confirmed by another sample. Compounds with a hit are over-represented: about 2.4% of the library has one in this group of screens.

SMILES	CHO-K1 Ca PAM	CHO-K1 Ca antag	M1 ag	M1 ag parental	M1 PAM	CHRM1 antagonist
CCCC(C)(C)C(=O)N1CCC1(C)C(=O)NS(=O)(=O)c1cccc(Cl)c1 (stereo not given)	-8	5	4	-1	21	-12
CC(C)CNCC(=O)N1c2ccccc2Sc2ccccc21	15	-2	-6	1	-22	93*
Cc1ccc(OCc2cc(C(=O)N(C)CCc3nc4ccccc4[nH]3)no2)cc1C	-10	-5	1	5	3	0
COc1cc(C2C(C#N)=C(N)N(N(C)C)C3=C2C(=O)CCC3)ccc1O (stereo not given)	7	0	2	0	11	-4
CC(=O)Nc1ccc(-n2c(=O)c3ccccc3c3ccccc3c2=O)cc1	0	-14	-1	0	5	-6
CC(C)CC1Nc2ncnc(N3CCN(c4ccccn4)CC3)c2N(Cc2ccc(Br)cc2)C1=O (stereo not given)	8	-21	-12	0	-25	40*!
CN(C(=O)COC(=O)c1ccc(CN2CCCC2=O)cc1)c1ccccc1	0	-15	-8	1	-29	68*
COCCN(C(=O)CSc1nc2ccccc2c(=O)n1C(C)COC)c1c(N)n(Cc2ccccc2)c(=O)[nH]c1=O (stereo not given)	6	4	-13	1	-22	7
CC1CCCN(CCCNC(=O)C2CCCN(c3ncnc4c3nc3n4CCCCC3)C2)C1 (stereo not given)	17	-6	-5	-1	2	5
COc1cccc(CNC(=O)CCC2CCCN(C(=O)C3CCOCC3)C2)c1 (stereo not given)	13	-16	-3	0	0	8
Cc1ccc(CN(C)C[C@@H]2OCc3cnnn3CCCC(=O)N([C@H](C)CO)C[C@H]2C)cc1	2	8	-9	0	6	-11
CCOC(=O)C1CCN(C(=O)c2sc3nc(-c4ccccc4)cn3c2C)CC1	-4	18	-6	0	6	-8
COc1ccc(C(=O)OCC(=O)NCc2ccc3c(c2)OCO3)cc1S(=O)(=O)N1CCOCC1	8	-10	-1	0	12	-26
O=C(NC1CCCCC1)C1c2ccccc2OCC(=O)N1Cc1ccccc1 (stereo not given)	-9	-7	.	0	.	.
COc1ccc(/C(C)=N/N2CCCCC2)c(O)c1	6	-18	18*	1	4	1
CCN(CC)CCCn1c2c(c(SCC(=O)Nc3cccc(C(C)=O)c3)nc1=O)CCC2	-12	6	-5	0	-4	-3
CCn1c(SCc2ccc(C(=O)Nc3cc(C)cc(C)c3)cc2)nnc1-c1ccncc1	11	5	3	4	-8	31*
COc1ccc(CNC(=O)c2sc(=O)n(Cc3ccccc3C)c2C)cc1	-9	6	34*	17*	-7	7
CC12CCC(=O)C=C1CCCC2=O (stereo not given)	13	-4	0	1	10	-14
C[C@H]1CN=C(N(C)C)N1CC1CCC(C(C)(C)C)CC1 (stereo not given in full)	16	-17	-10	2	-32	51*
COc1ccc(C(C(=O)NCC2CCCO2)N(Cc2ccccc2)C(=O)CNC(=O)c2ccco2)cc1OC (stereo not given)	-9	7	6	0	15	-7
CCOC(=O)c1c(C)[nH]c(C(=O)OCC(=O)Nc2cc(C)nn2-c2ccccc2)c1C	0	4	-6	0	4	-7
Cc1ccc(C(=O)OCC(=O)NCCc2ccc(F)cc2)cc1S(=O)(=O)N1CCOCC1	18	-14	-1	3	7	-3
CC1(c2ccc(OC(F)F)cc2)NC(=O)N(CC(=O)Nc2ccccc2)C1=O (stereo not given)	12	17	46*	46*	-11	26*
c1ccc(Cc2noc(CN3CCC(CN4CCOCC4)CC3)n2)cc1	-2	-8	-8	0	-12	19
O=C(C[n+]1cc(-c2ccc(Cl)cc2)n2c1CCC2)Nc1nc(-c2ccc(F)cc2)cs1	12	4	-5	18*	4	-1
